Screening data deposited in PubChem by National Center for Advancing Translational Sciences (NCATS).
Shown is part of a subset that was picked to be rich in hits.
Pf Dd2 inh – qHTS Primary assay for Inhibitors of Plasmodium falciparum Dd2 growth in vitro; Potency, µM (top dose mostly 28.9 µM), inactives show at the top dose activity, negative = inhibition, usual class: inhibitors; AID 1347417, 2020; P. falciparum Dd2 growth, SYBR Green, 72 h; 120,000 tested, 4.3% active; active means well fitted inhibition curve with a large enough effect;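 further: plate controls were DMSO vehicle for no effect and reference drug for full effect; nearly all actives have a fitted effect of over 65% in size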
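Infected erythrocytes (Dd2, 0.3% parasitemia, 2.5% hematocrit final) are added to compound in RPMI-1640/Albumax II medium, grown 72 h at 37C in low oxygen, then lysed with saponin/Triton-X containing SYBR Green and read by fluorescence.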
Numbers without * were called inactive; i = inactive; ! = not active in a repeat; [ ] = dose if it differs, or a comment. Potency means the concentration at half of the fitted maximal effect.

SMILES | Pf Dd2 inh
Cc1ccc(C(=O)NC2CC(c3nnc(CN(C)C)n3C)C2)s1 (stereo not drawn) | -15%
Cn1ccnc1CN1CCCC12CCN(c1ccc(C(F)(F)F)cn1)CC2 | i
Cc1ccccc1NC(=O)c1ccc2c(c1)N(C)C1CCCN1C2=O (stereo not drawn) | i
Cc1ccccc1CCC1CCCNC1 (stereo not drawn) | 11µM*
CCN1CCN(c2cc(C)c3cc(NC(=O)/C=C/c4ccc(OCCC(C)C)cc4)ccc3n2)CC1 | 1.1µM*
CC(C)(C)c1[nH]nc2c1C(c1ccnc3ccccc13)CC(=O)N2 (stereo not drawn) | -12%
Cc1ccc(Sc2ccc(N3CCCC(C(=O)Nc4ccc(F)cc4F)C3)nn2)cc1 (stereo not drawn) | -5%
CCC(=O)N(C1CCOCC1)C1CCN(S(=O)(=O)c2ccc(Cl)cc2C)CC1 | -1%
Cc1onc(-c2cnn(C)c2NCc2ccc(C#N)cc2)c1C(=O)NC1CCCCC1 | -21%[44.1 µM]
COC[C@@H]1CN(Cc2cnn(C)c2)C[C@H]1c1ccncc1 | 11%
CNS(=O)(=O)c1ccc(CCC(=O)N2CC[C@H]3CC[C@@H](C2)N3)cc1 | 0%
Nc1nc(C2CC(N)C2)cc(N2CCC(C(=O)NCc3ccccn3)CC2)n1 (stereo not drawn) | -22%
O=C(CN1C(=O)C(c2ccccc2)=NC12CCCCC2)NC1CCCC1 | -20%
COc1cc(CNCCSc2nnnn2C)cc(Cl)c1OCc1ccccc1 | i
COCCNC(=O)[C@@H]1C[C@H](Oc2ccccc2)CN1C(=O)c1ccc(OC)cc1OC | 16%
O=C(Cc1ccsc1)NC1CCc2nnc(C3CC3)n2CC1 (stereo not drawn) | 3%
CCC(=O)N1CCN(c2nc3c(s2)CC(C(=O)Nc2ccc(F)cc2F)CC3)CC1 (stereo not drawn) | 5µM*
Cc1cc2ncc(C(=O)NC3CC3)cn2n1 | 11%[44.1 µM]
Cc1cccc(-c2ocnc2C(=O)N2CCC3(CC2)CC(O)CCO3)c1 (stereo not drawn) | 4%
CCOc1ccccc1NC(=O)C1CN(S(=O)(=O)C2CC2)CC12CCCCC2 (stereo not drawn) | i
CCOc1ccccc1C(=O)N1CCCN(C(=O)C2CC2)c2ccccc21 | i
Cc1ccc(C(=O)NCc2cccnc2Oc2ccccc2)cn1 | 2%
O=C(CC(c1cccc2c1OCO2)c1c[nH]c2ccccc12)NCc1ccccc1 (stereo not drawn) | i
CS(=O)(=O)N(C1CC1)C1CCOC2(CCN(C(=O)CCCc3ccccc3)CC2)C1 (stereo not drawn) | i
Cc1cnn(CC(=O)N2CCC(Cn3c(C)cnc3C3CC3)CC2)c1 | -12%
SMILES | Pf Dd2 inh
O=C(CCC1CCCN(Cc2cc3c(cc2Cl)OCO3)C1)Nc1ccccc1F (stereo not drawn) | -25%
CSc1ccc2cc(CN3CC[C@@H](O)C3)c(-c3ccc(Cl)cc3)nc2c1 | 11µM*
COc1cccc(C(=O)Nc2ccc3ncnc(N4CCCCC4)c3c2)c1 | i
Cc1c[nH]c(C(=O)N2CCCC(CCc3cccc(C(F)(F)F)c3)C2)c1 (stereo not drawn) | -22%
Cc1cccc(N2Cc3c(NCc4ccc5c(c4)OCO5)ncnc3N(C)CC2=O)c1 | -28%
C[S+](=O)([O-])N1CCCC2(C1)C(=NC1CCCC1)NC(=O)N2c1cc(F)cc(F)c1 (stereo not drawn) | i
CC(c1cccs1)N(C)S(C)(=O)=O (stereo not drawn) | -8%[44.1 µM]
O=C(CSc1n[nH]c(-c2ccccc2)n1)N1CCN(c2ccc(F)cc2)CC1 | 5%
Cc1cn2nc(C(=O)NCc3ccncc3)cc2c(=O)[nH]1 | 24%
O=C(COc1ccc(F)cc1)N1CCC2(CC1)NC(=O)N(c1ccccc1Cl)N2 | -18%
O=C(Nc1ccc2c(N3CCCC3)ncnc2c1)c1cccc(Br)c1 | 0.89µM*
CCOC(=O)c1c(NC(=O)CSc2nc(-c3ccccc3)cc(C(F)(F)F)n2)sc(C)c1C | i
CCOC(=O)C1(Cc2cccc(C(F)(F)F)c2)CCN(Cc2ccc(COC)o2)CC1 | 8.9µM*
CC1CCN(c2nc3c(S(=O)(=O)c4cccc(Cl)c4)nnn3c3ccsc23)CC1 | 13µM*
COCCN(Cc1cnn(-c2ccccc2C)c1)CC1CC1 | 7.1µM*
Cn1nccc1C(=O)NCC(=O)N1CCCCCNC(=O)CC1c1ccccc1 (stereo not drawn) | 31%
Cn1nc2n(c1=O)CCN(C(=O)NC1CCCCC1)CC2 | 4%
CC1CCCCN1C(=O)CSc1n[nH]c(-c2ccccc2Cl)n1 (stereo not drawn) | 8%
O=C1NCC2(CCN([S+](=O)([O-])c3cccs3)CC2)Oc2ccccc21 | -17%
O=C1c2c(nc(CNCc3cccc(Cl)c3)n2Cc2ccccc2)NCCN1Cc1ccccc1F | i
Cc1cc(N2CCN(c3cccc(C(F)(F)F)c3)CC2)n2nc(-c3ccccc3C)nc2n1 | 11µM*
O=C(NC1CCCCC1)[C@@H]1Cc2nc[nH]c2CN1Cc1ccc(Cl)cc1 | 13µM*
CN1C(=O)c2cccn2CC1CNC(=O)c1ccccc1 (stereo not drawn) | 12%
COc1ccc(C2(C(=O)N3CCC4(CCCN(C)C4=O)C3)CCCC2)cc1 (stereo not drawn) | -8%
O=C(Cc1ccc(Cl)cc1)N[C@H]1[C@H](O)[C@H](O)C[C@@H]1c1cccnc1 | 10%[44.1 µM]
SMILES | Pf Dd2 inh
CS(=O)(=O)N1CCCCCCNC(=O)[C@@H]2C[C@@H](c3nc(-c4cccnc4)no3)C[C@@H]21 | i
CC(C)CCN1CCC2(CC1)C(=NC1CCCC1)NC(=O)N2c1cc(F)cc(F)c1 | -28%
Cc1cc(O)c(CN2CCN(c3ccc(F)cc3)CC2)c2oc(=O)cc(C)c12 | 11µM*
CNC(=O)[C@@H](C1CC1)N1CCC[C@H]1C(=O)NCC(C)C | 9%[44.1 µM]
Cc1ccc(C)c(CN2C(=O)c3ccccc3Sc3ccc(C(=O)NCCCOC(C)C)cc32)c1 | -16%
COC(=O)N1CCC2(C1)C(=O)N(CCc1ccccc1)c1ccccc12 (stereo not drawn) | 13µM*!
CCC(=O)NCc1cccnc1Oc1ccccc1OC | 5%
CN(Cc1cccc(F)c1)Cc1cccn1C | -24%[44.1 µM]
CC(=O)c1ccc(NC(=O)Cn2ccn3nc(-c4ccc(F)cc4)c(CO)c3c2=O)cc1 | 9%
O=C([C@@H]1C[C@H](Oc2cccnc2)CN1S(=O)(=O)Cc1ccccc1F)N1CCOCC1 | 10%
O=C(Cn1c(-c2cccs2)cc2ccccc21)NCCCN1CCN(c2ccc(F)cc2)CC1 | 10µM*
C=CCNC(=O)[C@@H]1CCCN1[C@@H](C(=O)NC)c1ccccc1OC | i
OCc1cc2n(n1)CCCN(Cc1cccc(OCc3ccccn3)c1)C2 | 7%
O=C(Nc1cccc(Cl)c1)c1c(NC(=O)C(F)(F)F)sc2c1CCCC2 | 13µM*
